From paper PMC5540273 (PLoS ONE, 2017)

Each compound was assayed on T1, PIK4CB. Conditions: concentration: 1 μM, replicates: in singlicate; n = 1.
T1 construct: gene PI4KB
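Further: KINOMEscan kinase panel screen.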

| Structure (SMILES) | %Inh [%] |
| --- | --- |
| Cl.Cl.NCC(NCc1ccc(-c2ccnc3[nH]ccc23)s1)c1ccccc1 (centres unmarked) [GSK1321565] | 4 |
| CC(=O)N1CCN(c2ccc(Nc3nccc(-c4sc(C(C)C)nc4-c4cccc(NS(=O)(=O)c5cccc(Cl)c5)c4)n3)cn2)CC1 [GSK1660437] | 0 |
| COc1ccc(Nc2nccc(N3CCC(NC(=O)Nc4cccc(OC)c4)C3)n2)cc1 (centres unmarked) [GSK1379742] | 1 |
| Cl.Cl.NCC(NC(=O)c1cc(-c2ccccc2)c(-c2ccnc3[nH]ccc23)s1)c1ccccc1 (centres unmarked) [GSK1321561] | 0 |
| O=C(Nc1n[nH]c2cc(-c3ccoc3)ccc12)C1CC1 [SB-738481] | 8 |
| Cl.c1ccc(-c2ccc3c(Nc4ccc5[nH]ccc5c4)ccnc3c2)nc1 [GW440138] | 0 |
| COc1cc(Nc2nccc(-c3c(-c4cccc(NC(=O)c5c(F)cccc5F)c4)nn4ncccc34)n2)cc(OC)c1OC [GSK327238] | 0 |
| CCCCc1nn2ncccc2c1-c1ccnc(Nc2ccc(N3CCN(C)CC3)cc2)n1 [GW684941] | 74 |
| Nc1ncc(-c2ccc3nccc(-c4ccncc4)c3c2)cc1S(=O)(=O)N1CCOCC1 [GSK1627798] | 96.1 |
| Cc1ccc(S(=O)(=O)Nc2ccc(Nc3nccc(Nc4cccc5[nH]ncc45)n3)cc2)cc1 [GSK581271] | 77 |
| COc1ccc(Nc2nccc(NCCNC(=O)c3cc4ccccc4s3)n2)cc1 [GSK1379896] | 0 |
| NCCCC(NC(=O)c1cc(Br)c(-c2ccnc3[nH]ccc23)s1)c1ccccc1.O=C(O)C(F)(F)F.O=C(O)C(F)(F)F (centres unmarked) [GSK1287544] | 0 |
| CC(C)c1nc(-c2cccc(NS(=O)(=O)c3c(F)cccc3F)c2F)c(-c2ccnc(Nc3ccc(N4CCOCC4)nc3)n2)s1 [GSK2008607] | 0 |
| O=C(NC1CCN(c2ccnc(Nc3ccc(F)cc3)n2)C1)c1cc2ccccc2s1 (centres unmarked) [GSK1379716] | 0 |
| Nc1ncc(-c2cccnc2)c2scc(-c3ccc4c(c3)CCN4C(=O)Cc3ccccc3)c12 [GSK683281] | 0 |
| CC(C)(C)c1ccc2nccc(Nc3cccc(O)c3)c2c1 [GW856795] | 0 |
| COc1cccc(C2=C(Nc3ccc(Cl)c(C(=O)O)c3)C(=O)NC2=O)c1 [SB-390769] | 0 |
| Cc1ccc(F)c(C(=O)Nc2cccc(-c3nn4ccccc4c3-c3ccnc(Nc4cccc(F)c4)n3)c2)c1F [GSK361061] | 0 |
| O=C(Nc1n[nH]c2nc(-c3ccc(O)cc3)ccc12)C1CC1 [SB-710363] | 20 |
| c1ccc(-c2n[nH]cc2Nc2ccnc3ccccc23)nc1 [GW694077] | 95.7 |
| CCn1c(-c2nonc2N)nc2c(C#CC(C)(C)O)ncc(OCCCCN)c21.O=C(O)C(F)(F)F.O=C(O)C(F)(F)F [GSK507274] | 0 |
| O=C(Nc1cccc(-c2nn3ccccc3c2-c2ccnc(Nc3cccc(C(F)(F)F)c3)n2)c1)c1c(F)cccc1F [GSK292658] | 8 |
| Nc1n[nH]c2cnc(-c3ccccc3)cc12 [SB-642124] | 14 |
| CN(c1ccc(NC(=O)Nc2cc(C(F)(F)F)ccc2F)cc1)c1ccnc(Nc2ccc(S(N)(=O)=O)cc2)n1 [GW809893] | 0 |
| Clc1ccc(-c2nn3ncccc3c2-c2ccnc(Nc3ccc4c(c3)OCCO4)n2)cc1 [GW829116] | 0 |
| Cn1cc(-c2[nH]c3cc(NC(=O)[C@H](N)C4CCCCC4)cc4c3c2C=NNC4=O)cn1 | 0 |
